According to ChEMBL document CHEMBL1857833, “Screening and optimization of specific chemical series against human African Trypanosomiasis (HAT)”:
Screen size: about 4,400 compounds; about 390 (8.9%) showed an effect of 50% or more. This is one part of a sample in which strong results are shown more often than they occur.

system: Trypanosoma brucei; test: DNDI: Inhibition of Human African Trypanosomiasis, SBRI 427, in vitro at 2 ug.mL-1; type: functional

SMILES | % inhibition [%]
CC(C)(C)CN/C(=N\O)c1ccnc(Oc2cccc(F)c2)c1 | 76
COc1ccc(-c2nc(CN(C)Cc3cccc4ccccc34)co2)cc1 | -11
COc1cc(-c2nc(CN3CCN(Cc4ccc5c(c4)OCO5)CC3)co2)cc(OC)c1OC | -1
CC(NCc1coc(-c2ccccc2Cl)n1)c1ccccc1 (centres undefined) | 9
CCOc1ccccc1-c1nc(CN(CC)CCN(CC)CC)co1 | -5
O/N=C(\NCC1CCCO1)c1ccc(Oc2ccc(Cl)cc2)nc1 (centres undefined) | 47
CCN1CCN(Cc2coc(-c3ccc(C(F)(F)F)cc3)n2)CC1 | 10
Cc1ccc(N2CCN(Cc3coc(-c4ccc(OC(F)(F)F)cc4)n3)CC2)cc1C | 23
CCOc1ccc(-c2nc(CNc3ccc(OC)cc3)co2)cc1 | -21
Cc1ccc(CCNCc2coc(-c3cccc(F)c3)n2)cc1 | -9
Cc1ccc(CN/C(=N\O)c2ccc(Oc3cc(Cl)ccc3Cl)nc2)o1 | 9
CCOc1ccccc1-c1nc(CNCCC2=CCCCC2)co1 | 53
O/N=C(/c1cccnc1Oc1ccc(F)cc1)N1CCCCCC1 | 1
CCOc1ccccc1-c1nc(CNC(C)c2ccc(C)cc2)co1 (centres undefined) | 15
c1ccc2c(-c3nc(CNCCCN4CCOCC4)co3)cccc2c1 | 30
O/N=C(/c1cccnc1OCc1cccc(F)c1)N1CCN(c2ccccc2)CC1 | -1
COC(=O)C1CCN(/C(=N\O)c2cccnc2Oc2cccc3ccccc23)CC1 | 9
COc1cccc(-c2nc(CN(C)CCc3ccccc3)co2)c1 | 1
Cc1ccc(/C(=N/O)NCc2c(F)cccc2F)c(OCc2ccc(C(C)C)cc2)n1 | 16
C#CCN(C)Cc1coc(-c2ccc(C)cc2)n1 | -1
O/N=C(\NC1CCc2ccccc21)c1ccc(Oc2ccc(Cl)cc2)nc1 (centres undefined) | -11
Cc1ccc(/C(=N/O)NCC(C)(C)C)c(Oc2ccc3ccccc3c2)n1 | 96

SMILES | % inhibition [%]
Cc1ccc(/C(=N/O)N2Cc3ccccc3C2)c(Oc2cccc(C(C)C)c2)n1 | 0
C[C@H]1C(NCc2coc(-c3ccccc3Br)n2)C[C@@H]2C[C@H]1C2(C)C (some centres undefined) | 98
Cc1ccc(/C(=N/O)NC2CCCC2)c(Oc2cc(Cl)ccc2Cl)n1 | 100
CC(C)COc1ncccc1/C(=N/O)NC1CCc2ccccc21 (centres undefined) | -11
Cc1cc(C)cc(Oc2ccc(/C(=N/O)NC3CCC(C)CC3)cn2)c1 (centres undefined) | 82
O/N=C(/c1ccc(Oc2ccc(Cl)cc2)nc1)N1CCCCCC1 | -7
FC(F)(F)c1ccc(-c2nc(Cn3ccnc3-c3ccccc3)co2)cc1 | -8
COc1ccc(NCc2coc(-c3cccc(F)c3)n2)cc1 | 14
CC(NCc1coc(-c2ccc(C(F)(F)F)cc2)n1)C1CCCCC1 (centres undefined) | 7
Cc1ccc(/C(=N/O)NCc2ccc(C)o2)c(Oc2ccc3oc4ccccc4c3c2)n1 | 9
Clc1ccccc1-c1nc(CNCCc2ccccc2)co1 | -15
Cc1ccc(/C(=N/O)N2CCN(c3ccccc3)CC2)c(Oc2ccc(F)cc2)n1 | 20
CCOc1ccc(Oc2cc(/C(=N/O)NCC(C)(C)C)ccn2)cc1 | 43
CC1CC(C)CN(/C(=N\O)c2ccnc(Oc3cccc(F)c3)c2)C1 (centres undefined) | -1
O/N=C(\NC1CCC1)c1cccnc1Oc1ccc2c(c1)CCCC2 | 100
Cc1cccc(CNCc2coc(-c3ccc(O)cc3)n2)c1 | -10
CC1CC(C)CN(/C(=N\O)c2ccnc(Oc3ccc(Cl)cc3)c2)C1 (centres undefined) | 67
CC1CCC(N/C(=N\O)c2ccc(Oc3c(F)c(F)cc(F)c3F)nc2)CC1 (centres undefined) | 17
O/N=C(/c1ccc(Oc2ccc(Cl)cc2)nc1)n1ccnc1 | 0
CC(C)COc1ncccc1/C(=N/O)N1C(C)CCC1C (centres undefined) | -2
O/N=C(/c1ccc(Oc2cccc(F)c2)nc1)N1CCCCC1 | 5
Cc1ccc(/C(=N/O)NC2CCCC2)c(Oc2ccc(F)cc2)n1 | 23

SMILES | % inhibition [%]
Cc1ccc(Oc2nc(C)ccc2/C(=N/O)NCC2CC2)cc1 | 74
Cc1ccc(/C(=N/O)NCCN2CCOCC2)c(OCc2ccccn2)n1 | 4
CCOc1ccc(Oc2cc(/C(=N/O)NC3CC(C)CC(C)(C)C3)ccn2)cc1 (centres undefined) | 29
Cc1cn(/C(=N\O)c2ccc(Oc3ccc(Cl)cc3)nc2)cn1 | 5
Cc1ccc(/C(=N/O)N2CCCC2)c(Oc2ccc3ccccc3c2)n1 | 25
CCN(CC)CCCC(C)NCc1coc(-c2ccccc2Cl)n1 (centres undefined) | 94
O/N=C(\NCc1c(F)cccc1F)c1cccnc1OCc1ccccc1 | 23
Cc1ccc(/C(=N/O)NC2CCCCC2)c(Oc2cccc(C(C)C)c2)n1 | 22
C=COCCCNCc1coc(-c2ccc(C)cc2)n1 | -5
COc1ccccc1Oc1ncccc1/C(=N/O)NC1CCCC1 | 99
CCc1ccc(Oc2ncccc2/C(=N/O)NCCOC)cc1 | 86
CN(Cc1cccnc1)/C(=N\O)c1ccc(Oc2ccc3ccccc3c2)nc1 | 9
Cc1cc(C)cc(Oc2ccc(/C(=N/O)NCC3CCCCC3)cn2)c1 | 21
FC(F)(F)c1cccc(CNCc2coc(-c3ccc(Cl)cc3Cl)n2)c1 | -2
Cc1cc(C)cc(Oc2ccc(/C(=N/O)NCc3ccccc3)cn2)c1 | -3
Cc1ccc(N(C)Cc2coc(-c3cccc4ccccc34)n2)cc1 | 6
Cc1ccc2cccc(Oc3ccc(/C(=N/O)n4cccn4)cn3)c2n1 | 4
N/C(=N\O)c1cccnc1OCc1ccccc1 | 9
Cc1cccc(-c2nc(CN(C)CC#N)co2)c1 | 4
COc1cccc(-c2nc(CNC34C[C@H]5C[C@@H](C3)C[C@@H](C4)C5)co2)c1 | 85
CCOc1ccc(-c2nc(CNCc3cccc(OC)c3OC)co2)cc1 | 3
COc1ccc(CNCc2coc(-c3cccc(F)c3)n2)cc1OC | 13

SMILES | % inhibition [%]
Cc1ccc(/C(=N/O)N(C)Cc2cccnc2)c(Oc2cccnc2)n1 | 10
CCOc1ccccc1-c1nc(Cn2cc(C)nc2C)co1 | 7
O/N=C(\NCc1cccnc1)c1cccnc1OCc1ccccc1F | 4
CCOc1ccc(-c2nc(CNC3CCN(Cc4ccccc4)C3)co2)cc1 (centres undefined) | 6
C#CC(CC)(CC)NCc1coc(-c2cccs2)n1 | -2
Cc1cc(C)cc(CN/C(=N\O)c2ccc(Oc3cc(C)cc(C(C)C)c3)nc2)c1 | 19
Fc1ccc(-c2nc(CNCc3ccccc3C(F)(F)F)co2)cc1 | 18
O/N=C(\NCc1cccs1)c1ccc(Oc2cccc(F)c2)nc1 | 75
Cc1cccc(Oc2ncccc2/C(=N/O)NC2CCC(C)CC2)c1C (centres undefined) | 20
CCCCCCC(C)NCc1coc(-c2ccccc2OCC)n1 (centres undefined) | 41
Clc1ccc(-c2nc(CNCCN3CCCC3)co2)c(Cl)c1 | -4
c1ccc2c(-c3nc(CNCCCn4ccnc4)co3)cccc2c1 | 54
CC(C)COc1ncccc1/C(=N/O)NC1CCCC1 | 97
Clc1ccc(-c2nc(CNCc3ccncc3)co2)c(Cl)c1 | 9
CCOc1ccccc1-c1nc(CNC2CCCCCCCCCCC2)co1 | 99
Cc1ccc(/C(=N/O)NCc2ccccc2C)c(Oc2cccc(C(C)C)c2)n1 | 2
Cc1ccc(/C(=N/O)N2CCC(N(C)C)C2)c(Oc2cccc(F)c2)n1 (centres undefined) | 6
Cc1ccc(/C(=N/O)NCCN2CCCC2)c(Oc2cccc(F)c2)n1 | -3
CCOc1cccc(-c2nc(CN(C)CC#N)co2)c1 | 15
CCC(CC)N/C(=N\O)c1ccc(Oc2cccc3c2CCCC3)nc1 | 76
COc1ccc(NCc2coc(-c3ccc(OC)cc3)n2)cc1 | 9
COc1ccc(CN/C(=N\O)c2ccc(C)nc2Oc2ccc(C)cc2OC)cc1 | 24

SMILES | % inhibition [%]
CCCCN(CCCC)CCCNCc1coc(-c2ccco2)n1 | 20
CCC(CC)NCc1coc(-c2ccc(OC)cc2)n1 | -11
Oc1ccc(-c2nc(CNC3CCCCCCCCCCC3)co2)cc1 | 60
CC1CCC(N/C(=N\O)c2cccnc2Oc2c(F)cccc2F)CC1 (centres undefined) | 99
CC1CCC(N/C(=N\O)c2cccnc2Oc2ccccc2OC(C)C)CC1 (centres undefined) | 98
CCCCN(CCCC)CCCNCc1coc(-c2ccc(F)cc2)n1 | 1
CN1CCC(N(C)Cc2coc(-c3cccc4ccccc34)n2)CC1 | 69
CN1CCCC1CCNCc1coc(-c2ccc(Br)cc2)n1 (centres undefined) | 97
CCCN/C(=N\O)c1ccc(C)nc1Oc1ccc(C)cc1OC | 22
CCOC(=O)C1CCCN(Cc2coc(-c3cc(OC)c(OC)c(OC)c3)n2)C1 (centres undefined) | -16
Fc1cccc(-c2nc(CNCc3cccnc3)co2)c1 | 17
CC1CCCCN1Cc1coc(-c2cccc3ccccc23)n1 (centres undefined) | 3
Cc1cc(C)cc(Oc2nc(C)ccc2/C(=N/O)N2CCCc3ccccc32)c1 | 53
CSc1ccc(Oc2ccc(/C(=N/O)NC3CC(C)CC(C)(C)C3)cn2)cc1 (centres undefined) | -8
Cc1ccccc1-c1nc(CNC[C@@H]2CCCO2)co1 | -1
CC(C)c1ccc(Oc2ncccc2/C(=N/O)NCC2CCCO2)cc1 (centres undefined) | 98
COCCN/C(=N\O)c1ccnc(Oc2ccc(C)cc2C)c1 | 6
Cc1ccc(/C(=N/O)NCC(C)C)c(Oc2ccc3ccccc3c2)n1 | 13
Cc1ccc(Oc2nc(C)ccc2/C(=N/O)NCc2cc(F)cc(F)c2)c(C)c1 | 6
COc1ccc(Oc2ncccc2/C(=N/O)N2CCC3CCCCC3C2)cc1 (centres undefined) | -2
Cc1ccc(/C(=N/O)N2CCCCC2)c(Oc2cc(Cl)ccc2Cl)n1 | 33
